# Experimental data: the OligoGym collection
# Molecular target: ZSCAN21
# Experiment: pooled miR-30 sensor sort-seq; sequence = guide strand
# Settings: shRNA
# Further: reference of the scale not given here.
row,Sequence,sensor-assay potency score (higher = more potent)
1,TAATGTTTCTTCCTTAACTAGA,-0.759
2,TAGACTGGATACACGTCTGTTT,-0.362
3,TAGGAACTGATTCTCTACCTTT,0.143
4,TGATACAAACTCTATCACCGGA,0.695
5,TACTCAATCTGCAATCTCGGAC,-0.338

# Molecular target: ZSCAN2
# Experiment: as above
# Settings: shRNA
row,Sequence,sensor-assay potency score (higher = more potent)
1,TAGTATACAAAAGCTACCCGAC,-0.627
2,TACAGCACTGTCCTGAAGGGTC,-0.556
3,TTAGATTGGAGTTGTAACTAAA,-0.577
4,TTTCCGAGAATATCTTACGTGA,-0.583
5,TTCATTCTCAAACATGTCTTGA,-0.592
6,TAAAGCTTTTTCCACATTCATC,-1.45
7,TTCACTGTCCTGAAGGGTCTGG,0.109
8,TATCTCAAAATCACTGTCCTGA,0.962
9,TTGAGGAGGTTGGAGCTCCAGC,-0.932
10,TTGTAACTAAAGCTTTCGCCGC,-0.979
11,TAAAATTTGAACCATCACTAAA,-1.38
12,TTGTAGTATTTCTCTCCTGTGT,-0.38

# Molecular target: ZSWIM5
# Experiment: as above
# Settings: shRNA
row,Sequence,sensor-assay potency score (higher = more potent)
1,TTCTGTAGCACAGGTCACCAAC,-1.2
2,TTGAGTTGAGTTGCTTTCCAGA,-0.443
3,TAGAATATGTCCTTGTTCCCAC,-0.0166
4,TAGTCTTTCACTTTCCCGCTGG,0.269
5,TTGTCTGTCATGTTTGTTCCTT,-0.0787
6,TTGAGGTTGTCGATGAACTGGG,-0.0434
7,TAGCAATCTTGAATGCATCTTG,0.435
8,TTTGTCAGTGGACATGAGCTTT,-0.796
9,TAGCTCATCGTCCAGCTGCAGC,-1.21
10,TTAAAGAGTAGTCTTTCACTTT,-0.123
11,TTGCACTAGCTCATCGTCCAGC,-0.629
12,TAGTGAATACTGTTCGTCTTGG,-0.686

# Molecular target: ZZEF1
# Experiment: as above
# Settings: shRNA
row,Sequence,sensor-assay potency score (higher = more potent)
1,TTCAGCTGCAGGTAGCACCAGG,-0.559
2,TAGCACTTTGCTACTGACTTGA,0.394
3,TTATAGGCAAACACCAACCCAC,-0.586
4,TTGAGGAGCAGGTTCTGTCTGA,-0.0904
5,TTAATCTGGACATAGAGCTGAC,-0.316
6,TTAGTGTTTTATACAATCCTTT,-0.602
7,TTCTTGTTTTAGTATCTCCATG,-1.42
8,TTTCTTTTGAACTTATGCCCGT,-0.351
9,TTAACCTCCTTACTATTCCGGT,-0.49
10,TTTAACAGGTCACAGTAGCGAG,-1.06
11,TTGAGAAATCTGTAGATCCTGG,0.26
